Source: PubChem BioAssay (Tox21)
Values without a mark were called inactive. Records with an inconclusive call do not appear. Entries that show only a call come without a potency. The source made the active and inactive calls. Unless noted, calls follow the shape of the dose curve; as a rule, active = well fitted curve in the direction sought with a large enough effect in the repeat runs; inconclusive = weak or mixed curves; inactive = no such curve, though single readings can be large; an effect the other way counts as inactive or inconclusive.

Assays:
[1] = qHTS assay to identify small molecule antagonists of the estrogen related receptor (ERR) signaling pathway from Tox21 library - cell viability counter screen (AID 1224834); also: nearly all actives have a fitted effect of over 30% in size; also: potency is read from the fitted curve at half-maximal effect
Summary of the method: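 Seeded ERR cells were rested 6 h at 37 C/5% CO2 before compounds, positive and negative controls or DMSO were added. Incubation continued for 17.5 h, and viability was then quantified by CellTiter-Fluor fluorescence.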

[2] = molecular target: Luciferin 4-monooxygenase (Photinus pyralis) (UniProt P08659); assay: qHTS assay to identify small molecule inhibitors of firefly luciferase (AID 1224835); also: nearly all actives have a fitted effect of over 25% in size; also: potency is read from the fitted curve at half-maximal effect
Summary of the method: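 Inhibition of purified Photinus luciferase is measured by luminescence. Substrate levels (D-luciferin, ATP) sit at their KM values. Each compound is tested in a concentration series.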

[3] = qHTS assay to identify small molecule agonists of the constitutive androstane receptor (CAR) signaling pathway - cell viability counter screen (AID 1224836); also: nearly all actives have a fitted effect of over 45% in size
Summary of the method: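 23 h treatment, 37 C, 5% CO2. Cell line: HepG2 stably expressing hCAR with a CYP2B6-2.2kb construct. Co-treatment: PK11195, 0.75 uM final. Read-out: CellTiter-Fluor fluorescence intensity.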

[4] = qHTS assay to identify small molecule antagonists of the constitutive androstane receptor (CAR) signaling pathway - cell viability counter screen (AID 1224837); also: nearly all actives have a fitted effect of over 45% in size
Summary of the method: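 To flag cytotoxic false antagonists, HepG2 hCAR/CYP2B6-2.2kb cells were treated 23 hr with 15-concentration compound series and 50 nM CITCO at 37 C/5% CO2; CellTiter-Fluor fluorescence was the measured end point.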

[5] = molecular target: Nuclear receptor subfamily 1 group I member 3 (Homo sapiens) (UniProt Q14994); assay: qHTS assay to identify small molecule antagonists of the constitutive androstane receptor (CAR) signaling pathway (AID 1224838);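 also: HepG2 cells stably expressing hCAR with CYP2B6 luciferase reporter stimulated by CITCO; nearly all actives have a fitted effect of over 40% in size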
Summary of the method: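 Human hepatoma HepG2 cells expressing hCAR and a CYP2B6 promoter (2.2 kb) luciferase construct; compound titration (15 points) with 50 nM CITCO final, 24 h at 37 C/5% CO2; luminescence via ONE-Glo after 30 min at room temperature.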

[6] = molecular target: Nuclear receptor subfamily 1 group I member 3 (Homo sapiens) (UniProt Q14994); assay: qHTS assay to identify small molecule agonists of the constitutive androstane receptor (CAR) signaling pathway (AID 1224839); also: nearly all actives have a fitted effect of over 15% in size; also: potency is read from the fitted curve at half-maximal effect;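 as to activation: HepG2 cells stably carrying human CAR and a CYP2B6 luciferase reporter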
Summary of the method: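 Compounds tested at 15 concentrations on HepG2 cells stably harbouring hCAR and CYP2B6-2.2kb reporter constructs, co-treated with PK11195 (0.75 uM final), 24 h at 37 C; luminescent reporter signal quantified.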

[7] = qHTS assay to identify small molecule antagonists of the estrogen related receptor signaling pathway with the pleiotropic PPARgamma coactivator (PGC) from Tox21 10K library - cell viability counter screen (AID 1224840; active = well fitted cell-killing curve with a large enough effect in the repeat runs, not every such curve was filed as active; also: nearly all actives have a fitted effect of over 40% in size)
Summary of the method: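 Seeded PGC/ERR cells (2,000/well, 6 h, 37 C/5% CO2) get compound by pin tool; 17.5 h incubation at 37 C; CellTiter-Fluor added, 30 min, fluorescence measured.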

[8] = qHTS assay to identify small molecule antagonists of the estrogen related receptor signaling pathway with the pleiotropic PPARgamma coactivator (PGC) from Tox21 10K library (AID 1224841; call rule not given here; also: actives are mostly falling curves and most rising ones were filed inactive; nearly all actives have a fitted effect of over 50% in size; also: potency is read from the fitted curve at half-maximal effect)
Summary of the method: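 Test chemicals dissolved in DMSO were applied to pre-incubated (6 h) PGC/ERR cells at 2,000 cells/well for an 18 h, 37 C treatment; reporter luminescence was then read using One-Glo.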

[9] = qHTS assay to identify small molecule agonists of the estrogen related receptor signaling pathway with the pleiotropic PPARgamma coactivator (PGC) from Tox21 10K library (AID 1224842); also: nearly all actives have a fitted effect of over 15% in size; also: potency is read from the fitted curve at half-maximal effect
Summary of the method: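 Luminescence from One-Glo (30 min, room temperature) measured after PGC/ERR cells had 18 h at 37 C with pinned compound (23 nL in DMSO). Cells had been seeded at 2,000 per well and pre-incubated 6 h.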

[10] = molecular target: Thyrotropin receptor (Homo sapiens) (UniProt P16473); assay: qHTS assay to identify small molecule agonists of the thyroid stimulating hormone receptor (TSHR) signaling pathway (AID 1224843; calls by dose curve; also: nearly all actives have a fitted effect of over 45% in size)
Summary of the method: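 Agonist activity read as cAMP rise via d2/cryptate HTRF competition, 1 h room-temperature detection, in HEK293 cells expressing TSHR. Fifteen-point titrations, each run in triplicate, with a 30 min room-temperature incubation beforehand.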

[11] = qHTS assay to identify small molecule agonists of the hypoxia (HIF-1) signaling pathway - cell viability counter screen (AID 1224844; calls by dose curve; also: nearly all actives have a fitted effect of over 50% in size)
Summary of the method: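 HRE-bla ME-180; 0.5% dFBS; cpd 17 h, 37C, 5% CO2; CellTiter-Glo lum., 30 min RT, post-FRET read, same wells.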

[12] = qHTS assay to identify small molecule agonists of H2AX (AID 1224845; active = well fitted activation curve with a large enough effect in the signal ratio in the repeat runs, not every such curve was filed as active; the % refers to the signal ratio)
Summary of the method: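 Phospho-H2AX Ser139 measured by HTRF (ex 320 nm; em 665 and 620 nm) after 24 hr antibody incubation. Compounds, 15 concentrations, 0.76% DMSO, were applied to CHO-K1 cells for 3hr at 37C before lysis.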

[13] = qHTS assay to identify small molecule agonists of the hypoxia (HIF-1) signaling pathway (AID 1224846; active = well fitted activation curve with a large enough effect in the signal ratio in the repeat runs, not every such curve was filed as active; the % refers to the signal ratio)
Summary of the method: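 Reporter induction in HRE-bla ME-180 cells is taken as agonism: cells sit 5 hrs after plating, receive compounds or DMSO only, incubate 17 hrs at 37C under 5% CO2, and are loaded with CCF4-AM for beta-lactamase FRET measurement.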

[14] = qHTS assay to identify small molecule antagonists of the estrogen related receptor (ERR) signaling pathway from Tox21 library (AID 1224848); also: nearly all actives have a fitted effect of over 50% in size; also: potency is read from the fitted curve at half-maximal effect
Summary of the method: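 Luciferase luminescence (ONE-Glo, 30 min room temperature) was the read-out. Cells of the NTP-supplied ERR line, 2,000 per well, were given 6 h at 37 C before compound addition in DMSO and 18 h exposure at 37 C.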

[15] = qHTS RealTime-Glo MT Cell Viability Assay in HepG2 cells - 24 hour (AID 1224867); also: nearly all actives have a fitted effect of over 50% in size
Summary of the method: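 Compound treatment began 5 h after plating HepG2 cells (600/well) with NanoLuc luciferase and prosubstrate. Plates stayed at 37 C for 40 h; luminescence was captured at six time points, 0 h through 40 h.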

[16] = qHTS RealTime-Glo MT Cell Viability Assay in HEK293 cells - 32 hour (AID 1224868); also: nearly all actives have a fitted effect of over 50% in size; also: potency is read from the fitted curve at half-maximal effect
Summary of the method: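 Quantitative high-throughput screen of the Tox21 10K library in HEK293: cells and RealTime-Glo reagents plated together, compound added at 5 h, luminescence monitored through 40 h at 37 C.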

[17] = A CellTox Green Cytotoxicity Assay to monitor cytotoxicity in HEK293 cells - 0 hour (AID 1224869); also: nearly all actives have a fitted effect of over 50% in size
Summary of the method: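 Tox21 screen in HEK293: membrane-impermeant cyanine dye fluoresces on binding dead-cell DNA; compound pinned 5 h post-seeding, plates held at 37 C, signal read repeatedly through 40 h.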

[18] = qHTS assay to identify small molecule agonists of the estrogen related receptor signaling pathway with the pleiotropic PPARgamma coactivator (PGC) (AID 1224823)
Summary of the method: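 Compounds dissolved in DMSO are added by pin tool to PGC/ERR cells that have settled for 6 h, and incubation continues 18 h at 37 C. Reporter output is measured as One-Glo luminescence.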

[19] = qHTS assay to identify small molecule agonists of H2AX - cell viability counter screen (AID 1224847; calls by dose curve; also: top concentration of the series differs between compounds; nearly all actives have a fitted effect of over 30% in size)
Summary of the method: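 Compounds tested at 15 concentrations were incubated 3 hr at 37C with wild-type CHO-K1 cells; cellular ATP-based luminescence (CellTiter-Glo) indicated viability.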

[20] = qHTS assay to identify small molecule agonists of the estrogen related receptor (ERR) signaling pathway from Tox21 library (AID 1224849; calls by dose curve; also: nearly all actives have a fitted effect of over 15% in size); conditions: ERR reporter cell line, ONE-Glo luciferase, 18 h; at 92.4 µM (top of the series) unless noted
Summary of the method: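 Tox21 compounds tested for ERR agonism in an NTP reporter cell line: 18 h treatment at 37 C, then ONE-Glo luminescence.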

Sequence of Luciferin 4-monooxygenase (Photinus pyralis) (P08659 whole entry, looked up): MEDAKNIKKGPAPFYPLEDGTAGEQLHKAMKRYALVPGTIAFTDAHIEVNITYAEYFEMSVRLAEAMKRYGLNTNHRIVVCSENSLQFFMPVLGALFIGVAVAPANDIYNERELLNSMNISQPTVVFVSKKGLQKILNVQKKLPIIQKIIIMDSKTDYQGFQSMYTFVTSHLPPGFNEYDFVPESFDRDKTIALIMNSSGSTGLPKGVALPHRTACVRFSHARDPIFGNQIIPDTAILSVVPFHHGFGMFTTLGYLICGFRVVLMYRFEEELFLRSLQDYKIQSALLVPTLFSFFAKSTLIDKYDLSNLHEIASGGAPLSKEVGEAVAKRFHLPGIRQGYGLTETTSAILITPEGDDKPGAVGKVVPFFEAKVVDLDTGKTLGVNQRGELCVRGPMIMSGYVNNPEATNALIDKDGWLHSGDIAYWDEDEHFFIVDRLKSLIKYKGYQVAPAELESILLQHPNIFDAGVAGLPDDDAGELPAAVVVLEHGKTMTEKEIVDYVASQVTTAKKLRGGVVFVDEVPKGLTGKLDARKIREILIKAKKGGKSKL
Sequence of Nuclear receptor subfamily 1 group I member 3 (Homo sapiens) (Q14994 whole entry, looked up): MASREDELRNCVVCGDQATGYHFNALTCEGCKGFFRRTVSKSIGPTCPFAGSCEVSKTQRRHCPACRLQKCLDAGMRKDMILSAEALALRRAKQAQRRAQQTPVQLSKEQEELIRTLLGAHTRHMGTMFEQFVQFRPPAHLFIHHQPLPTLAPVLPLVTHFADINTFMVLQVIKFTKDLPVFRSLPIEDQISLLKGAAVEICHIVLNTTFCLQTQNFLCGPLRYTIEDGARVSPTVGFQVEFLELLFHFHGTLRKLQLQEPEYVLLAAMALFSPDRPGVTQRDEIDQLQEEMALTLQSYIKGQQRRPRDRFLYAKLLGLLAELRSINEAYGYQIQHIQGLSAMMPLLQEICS
Sequence of Thyrotropin receptor (Homo sapiens) (P16473 whole entry, looked up): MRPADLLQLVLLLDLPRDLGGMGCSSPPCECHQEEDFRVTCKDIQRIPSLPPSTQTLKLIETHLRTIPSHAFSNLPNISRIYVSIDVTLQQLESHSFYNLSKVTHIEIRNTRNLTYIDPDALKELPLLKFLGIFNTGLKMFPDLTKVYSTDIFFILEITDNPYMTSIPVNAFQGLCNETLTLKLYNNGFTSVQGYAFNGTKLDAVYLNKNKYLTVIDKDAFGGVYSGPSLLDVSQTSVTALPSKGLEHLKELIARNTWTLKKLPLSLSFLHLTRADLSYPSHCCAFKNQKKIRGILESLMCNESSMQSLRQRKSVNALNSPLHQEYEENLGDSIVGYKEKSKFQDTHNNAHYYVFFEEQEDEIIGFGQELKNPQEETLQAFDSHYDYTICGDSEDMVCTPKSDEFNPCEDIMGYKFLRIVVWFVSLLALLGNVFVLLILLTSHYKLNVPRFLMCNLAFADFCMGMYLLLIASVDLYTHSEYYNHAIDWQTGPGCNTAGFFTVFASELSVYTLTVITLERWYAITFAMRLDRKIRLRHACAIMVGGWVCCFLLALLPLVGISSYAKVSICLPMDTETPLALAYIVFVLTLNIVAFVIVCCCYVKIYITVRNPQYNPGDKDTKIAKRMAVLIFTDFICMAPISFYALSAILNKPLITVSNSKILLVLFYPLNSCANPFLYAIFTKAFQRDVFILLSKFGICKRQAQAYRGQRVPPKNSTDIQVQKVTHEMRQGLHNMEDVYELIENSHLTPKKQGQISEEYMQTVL

| SMILES | Potency [1] | Potency [2] | Potency [3] | Potency [4] | Potency [5] | Potency [6] | Potency [7] | Potency [8] | Potency [9] | Potency [10] | Potency [11] | Potency [12] | outcome [13] | Potency [14] | Potency [15] | Potency [16] | Potency [17] | outcome [18] | Potency [19] | activity change, positive = activation [20] |
| --- | --- | --- | --- | --- | --- | --- | --- | --- | --- | --- | --- | --- | --- | --- | --- | --- | --- | --- | --- | --- |
| O=C(O)c1cccc(Oc2ccccc2)c1 | inactive | inactive | inactive | inactive | inactive | inactive | inactive | inactive | inactive | inactive | inactive | inactive | inactive | inactive | inactive | inactive | inactive | – | – | – |
| CC(=O)OC(C)C[N+](C)(C)C (stereo unspecified) | inactive | inactive | inactive | inactive | inactive | inactive | inactive | inactive | inactive | – | inactive | inactive | – | inactive | inactive | inactive | – | inactive | inactive | – |
| CC1CCc2nccnc21 (stereo unspecified) | inactive | inactive | inactive | inactive | inactive | inactive | inactive | inactive | inactive | – | inactive | inactive | inactive | inactive | inactive | inactive | inactive | – | inactive | 3.13% |
| CN=C(N)NC(=O)Nc1c(C)cccc1C | inactive | inactive | inactive | inactive | inactive | inactive | inactive | inactive | inactive | inactive | inactive | inactive | inactive | inactive | inactive | inactive | inactive | – | inactive | – |
| Cc1ccc(Nc2c(F)cccc2Cl)c(CC(=O)O)c1 | inactive | inactive | inactive | inactive | inactive | inactive | inactive | inactive | inactive | inactive | inactive | inactive | inactive | inactive | inactive | inactive | inactive | – | inactive | -14.1% [at 42.5 µM] |
| CC(C)N=C=NC(C)C | inactive | inactive | inactive | inactive | inactive | inactive | inactive | inactive | inactive | – | inactive | inactive | inactive | inactive | inactive | inactive | inactive | – | inactive | 2.53% |
| CC(C)c1ccc(C#N)cc1 | inactive | inactive | inactive | inactive | inactive | inactive | inactive | inactive | inactive | inactive | inactive | inactive | inactive | inactive | inactive | 15.5 µM (active) | inactive | – | inactive | – |
| CC1C(C)(C)C2=C(C(=O)CCC2)C1(C)C (stereo unspecified) | inactive | inactive | inactive | inactive | inactive | inactive | inactive | inactive | inactive | inactive | inactive | inactive | inactive | inactive | inactive | inactive | inactive | – | inactive | – |
| COC(=O)C1=C(C)NC(C)=C(C(=O)OC(C)(C)CN(C)CCC(c2ccccc2)c2ccccc2)C1c1cccc([N+](=O)[O-])c1 (stereo unspecified) | 23.7 µM (active) | inactive | – | – | inactive | inactive | – | 16.8 µM (active) | inactive | inactive | inactive | – | – | 13.3 µM (active) | – | inactive | inactive | inactive | inactive | – |
| CCC(CO)(CO)[N+](=O)[O-] | inactive | inactive | inactive | inactive | inactive | inactive | inactive | inactive | inactive | inactive | inactive | inactive | inactive | inactive | inactive | inactive | inactive | – | inactive | – |
| CCCCCCCC(=O)OCCCCCC | inactive | inactive | inactive | inactive | inactive | inactive | inactive | inactive | inactive | inactive | inactive | inactive | inactive | inactive | inactive | 3.47 µM (active) | inactive | – | inactive | -7.04% |
| COC(=O)c1sccc1S(N)(=O)=O | inactive | inactive | inactive | inactive | inactive | inactive | inactive | inactive | inactive | inactive | inactive | inactive | inactive | inactive | inactive | inactive | inactive | – | inactive | 0.3% |
| CC(CCc1ccc(O)cc1)NCCc1ccc(O)c(O)c1 (stereo unspecified) | inactive | inactive | inactive | inactive | – | – | inactive | inactive | inactive | inactive | inactive | – | inactive | inactive | inactive | inactive | inactive | inactive | inactive | – |
| COc1ccc(/C=C/C(=O)c2ccc(OC)cc2OC)cc1 | inactive | 17.4 µM (active) | inactive | inactive | inactive | 21.1 µM (active) | inactive | inactive | inactive | inactive | inactive | inactive | inactive | – | inactive | inactive | inactive | – | inactive | – |
| O=C(NS(=O)(=O)/C=C/c1ccccc1)c1ccc(F)cc1Cl | inactive | inactive | inactive | inactive | inactive | inactive | inactive | inactive | 13.7 µM (active) | inactive | inactive | inactive | inactive | inactive | inactive | – | inactive | – | inactive | – |
